Laboratory results reported in the supplement of paper PMC3342239.
Structures can show the parent of a compound that is named as a salt.

test system: Saccharomyces cerevisiae; test: fraction of cells in G1 phase (DNA content, flow cytometry); higher = more cells with unreplicated DNA (G1 delay); settings: temperature: 30 C; YPD; BY4741 PDR5+ SNQ2+; drug added to: actively dividing cells; 4.33 h
Procedure, shortened: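 S. cerevisiae grown in YPD at 30°C was exposed to library drugs. In one setup, overnight sensitized JTY2953 cultures were diluted 1∶200, given a final 20 µg/ml and fixed after 6–7 h, while other runs dosed dividing JTY2953 with fixation 6 h later or BY4741 with fixation 4.33 h later. Cells were ethanol-fixed, stained with SYTOX Green and analysed by flow cytometry at 10,000 events. The G1 fraction is the area of the Dean-Jett-Fox G1 peak divided by the summed G1 and G2/M areas.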

SMILES | fraction of cells in G1 phase
CC(CN1c2ccccc2Sc2ccccc21)N(C)C (centres undefined) [Promethazine HCl] (70.317 µM) | 0.437
CC(=O)[C@]1(O)Cc2c(O)c3c(c(O)c2[C@@H](O[C@H]2C[C@H](N)[C@H](O)[C@H](C)O2)C1)C(=O)c1ccccc1C3=O [Idarubicin] (40.2005 µM) | 0.14
COc1c(N2CCNC(C)C2)c(F)cc2c(=O)c(C(=O)O)cn(C3CC3)c12 (centres undefined) [Gatifloxacin] (53.276 µM) | 0.391

same assay, conditions: temperature: 30 C; YPD; JTY2953 pdr5 snq2 (sensitized); drug added to: actively dividing cells; 6 h

SMILES | fraction of cells in G1 phase
O=C1NCN(c2ccccc2)C12CCN(CCCC(c1ccc(F)cc1)c1ccc(F)cc1)CC2 [Fluspirilene] (42.0533 µM) | 0.338
CCN(CC)C(=S)SSC(=S)N(CC)CC [Disulfiram] (67.4445 µM) | 0.466
CC/C(=C(\c1ccccc1)c1ccc(OCCN(C)C)cc1)c1ccccc1 [Tamoxifen citrate] (53.8319 µM) | 0.385
Clc1ccc(Nc2nnc(Cc3ccncc3)c3ccccc23)cc1 [Vatalanib] (57.6664 µM) | 0.691
CN1CCN(CCCN2c3ccccc3Sc3ccc(C(F)(F)F)cc32)CC1 [Trifluoperazine 2HCl] (41.632 µM) | 0.295
CCN(CC)CCOc1ccc(C(=C(Cl)c2ccccc2)c2ccccc2)cc1 [Clomiphene citrate] (49.2645 µM) | 0.388
